# Source: article PMC7862700, “An all-to-all approach to the identification of sequence-specific readers for epigenetic DNA modifications on cytosine”
# What was measured:
# Assay in all cases: DAPPL (digital affinity profiling via proximity ligation, sequencing); 10 mM Tris-HCl pH 7.5, 50 mM NaCl, 1 mM DTT, 4% glycerol, room temperature, 30 min; GST-TFs on glutathione beads, 16-mer random dsDNA library, 0.1% formaldehyde crosslink after washing; high values mean tight binding
# FEV = target: T1, FEV (Homo sapiens, UniProt Q99581 1-238); details: protein: recombinant; tags: N-terminal GST; dsDNA, one strand shown
# T1 sequence: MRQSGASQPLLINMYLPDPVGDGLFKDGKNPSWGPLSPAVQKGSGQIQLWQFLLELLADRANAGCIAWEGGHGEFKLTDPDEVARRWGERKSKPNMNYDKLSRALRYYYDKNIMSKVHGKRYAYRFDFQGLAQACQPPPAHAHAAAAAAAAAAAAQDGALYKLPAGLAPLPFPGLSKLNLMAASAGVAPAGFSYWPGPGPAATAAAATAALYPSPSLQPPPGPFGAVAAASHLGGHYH
# Outline: (§1)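 GST fusions of human transcription factors were expressed in yeast and captured with glutathione beads. Once given DNA barcodes and pooled alongside a tag-only sample, they were incubated for 30 min at room temperature with 200 nmole of a random double-stranded 16-mer DNA library in Tris/NaCl/DTT/glycerol buffer, then washed, crosslinked (0.1% formaldehyde), proximity-ligated, PCR-amplified and sequenced on an Illumina NextSeq500. The binding signal of each hexamer is its read frequency for a factor divided by its frequency for the tag-only sample.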
# ETV5 = ETV5 (Homo sapiens, UniProt P41161 1-510); details: protein: recombinant; tags: N-terminal GST; dsDNA, one strand shown
# ETV5, sequence (P41161 whole entry): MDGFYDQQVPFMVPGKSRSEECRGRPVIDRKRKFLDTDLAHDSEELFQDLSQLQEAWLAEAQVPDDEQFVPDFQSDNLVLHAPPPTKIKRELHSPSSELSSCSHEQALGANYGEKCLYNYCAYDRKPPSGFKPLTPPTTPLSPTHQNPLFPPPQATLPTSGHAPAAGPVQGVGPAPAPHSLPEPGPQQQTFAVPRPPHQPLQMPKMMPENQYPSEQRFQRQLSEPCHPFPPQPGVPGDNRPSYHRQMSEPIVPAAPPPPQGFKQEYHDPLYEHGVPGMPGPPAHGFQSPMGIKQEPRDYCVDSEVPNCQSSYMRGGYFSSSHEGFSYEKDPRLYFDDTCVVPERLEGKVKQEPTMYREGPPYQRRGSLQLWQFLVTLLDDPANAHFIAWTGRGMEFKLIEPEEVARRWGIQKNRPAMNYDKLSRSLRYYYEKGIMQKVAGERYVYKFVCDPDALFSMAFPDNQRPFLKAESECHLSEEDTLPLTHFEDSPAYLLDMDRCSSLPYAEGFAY
# Outline: as §1
# HSF1 = HSF1 (Homo sapiens, UniProt Q00613 1-529); details: protein: recombinant; tags: N-terminal GST; chain copies: 3; dsDNA, one strand shown
# HSF1, sequence (Q00613 whole entry): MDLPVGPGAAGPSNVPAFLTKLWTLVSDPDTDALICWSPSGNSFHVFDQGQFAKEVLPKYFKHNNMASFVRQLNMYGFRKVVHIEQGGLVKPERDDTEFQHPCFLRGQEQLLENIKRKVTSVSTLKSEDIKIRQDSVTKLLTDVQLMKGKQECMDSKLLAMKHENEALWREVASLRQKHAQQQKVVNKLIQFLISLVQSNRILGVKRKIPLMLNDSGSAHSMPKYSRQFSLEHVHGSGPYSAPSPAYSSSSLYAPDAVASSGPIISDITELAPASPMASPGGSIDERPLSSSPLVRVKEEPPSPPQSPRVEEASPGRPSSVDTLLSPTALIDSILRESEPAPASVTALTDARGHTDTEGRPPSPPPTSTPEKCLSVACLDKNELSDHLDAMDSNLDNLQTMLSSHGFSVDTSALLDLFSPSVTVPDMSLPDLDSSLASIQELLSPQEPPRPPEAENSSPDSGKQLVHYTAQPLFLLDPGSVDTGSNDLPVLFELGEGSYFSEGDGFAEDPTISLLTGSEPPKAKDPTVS
# Outline: as §1
# SPIC = target: T2, SPIC (Homo sapiens, UniProt Q8N5J4 1-248); details: protein: recombinant; tags: N-terminal GST; dsDNA, one strand shown
# T2 sequence: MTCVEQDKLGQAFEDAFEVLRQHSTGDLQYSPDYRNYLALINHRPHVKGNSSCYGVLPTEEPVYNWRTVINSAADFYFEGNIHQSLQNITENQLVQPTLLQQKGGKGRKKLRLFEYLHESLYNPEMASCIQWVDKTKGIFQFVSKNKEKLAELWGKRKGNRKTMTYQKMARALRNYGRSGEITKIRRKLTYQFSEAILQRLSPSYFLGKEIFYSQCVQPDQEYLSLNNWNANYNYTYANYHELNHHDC
# Outline: as §1
# ELF4 = ELF4 (Homo sapiens, UniProt Q99607 1-663); details: protein: recombinant; tags: N-terminal GST; dsDNA, one strand shown
# ELF4, sequence (Q99607 whole entry): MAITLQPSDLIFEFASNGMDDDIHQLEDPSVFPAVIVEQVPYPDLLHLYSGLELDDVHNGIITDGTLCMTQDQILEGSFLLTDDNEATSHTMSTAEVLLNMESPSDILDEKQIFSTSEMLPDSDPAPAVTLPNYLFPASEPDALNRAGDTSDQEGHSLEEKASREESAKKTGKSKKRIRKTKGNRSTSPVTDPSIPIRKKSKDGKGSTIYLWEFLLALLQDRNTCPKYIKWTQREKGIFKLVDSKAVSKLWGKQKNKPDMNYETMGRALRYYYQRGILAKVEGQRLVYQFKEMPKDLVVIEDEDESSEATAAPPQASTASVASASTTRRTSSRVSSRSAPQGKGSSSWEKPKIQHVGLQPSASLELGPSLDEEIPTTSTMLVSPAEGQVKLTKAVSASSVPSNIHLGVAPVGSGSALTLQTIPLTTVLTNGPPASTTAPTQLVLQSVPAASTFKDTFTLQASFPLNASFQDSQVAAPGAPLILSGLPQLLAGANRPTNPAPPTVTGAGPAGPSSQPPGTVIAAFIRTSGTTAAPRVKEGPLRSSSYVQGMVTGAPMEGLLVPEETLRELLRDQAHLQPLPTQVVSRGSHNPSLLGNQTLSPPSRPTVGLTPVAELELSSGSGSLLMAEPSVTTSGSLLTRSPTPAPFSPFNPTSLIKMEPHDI
# Outline: as §1
# ELK4 = target: T3, ELK4 (Homo sapiens, UniProt P28324-2 1-405); details: protein: recombinant; tags: N-terminal GST; dsDNA, one strand shown
# T3 sequence: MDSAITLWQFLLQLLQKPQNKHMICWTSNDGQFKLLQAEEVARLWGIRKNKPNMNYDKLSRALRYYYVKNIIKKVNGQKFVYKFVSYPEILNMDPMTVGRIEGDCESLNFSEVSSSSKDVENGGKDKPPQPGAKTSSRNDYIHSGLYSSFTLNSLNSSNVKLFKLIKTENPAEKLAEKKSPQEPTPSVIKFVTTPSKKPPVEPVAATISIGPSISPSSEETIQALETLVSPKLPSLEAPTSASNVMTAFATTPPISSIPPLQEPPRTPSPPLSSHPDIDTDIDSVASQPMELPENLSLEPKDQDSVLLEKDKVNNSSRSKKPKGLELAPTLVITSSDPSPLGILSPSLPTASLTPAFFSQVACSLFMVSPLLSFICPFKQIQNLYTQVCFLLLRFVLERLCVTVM
# Outline: as §1
# ETV2 = target: T4, ETV2 (Homo sapiens, UniProt O00321 1-342); details: protein: recombinant; tags: N-terminal GST; dsDNA, one strand shown
# T4 sequence: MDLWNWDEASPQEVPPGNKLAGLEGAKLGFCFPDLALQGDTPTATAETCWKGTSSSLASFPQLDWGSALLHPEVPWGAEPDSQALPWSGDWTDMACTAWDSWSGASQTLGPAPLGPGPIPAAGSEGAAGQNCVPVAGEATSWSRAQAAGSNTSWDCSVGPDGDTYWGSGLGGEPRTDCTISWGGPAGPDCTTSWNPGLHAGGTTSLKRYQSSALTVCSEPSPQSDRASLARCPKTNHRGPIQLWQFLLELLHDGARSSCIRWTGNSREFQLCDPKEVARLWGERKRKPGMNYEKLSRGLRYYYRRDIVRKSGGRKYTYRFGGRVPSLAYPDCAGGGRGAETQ
# Outline: as §1
# ELF3 = target: T5, ELF3 (Homo sapiens, UniProt P78545 1-371); details: protein: recombinant; tags: N-terminal GST; dsDNA, one strand shown
# T5 sequence: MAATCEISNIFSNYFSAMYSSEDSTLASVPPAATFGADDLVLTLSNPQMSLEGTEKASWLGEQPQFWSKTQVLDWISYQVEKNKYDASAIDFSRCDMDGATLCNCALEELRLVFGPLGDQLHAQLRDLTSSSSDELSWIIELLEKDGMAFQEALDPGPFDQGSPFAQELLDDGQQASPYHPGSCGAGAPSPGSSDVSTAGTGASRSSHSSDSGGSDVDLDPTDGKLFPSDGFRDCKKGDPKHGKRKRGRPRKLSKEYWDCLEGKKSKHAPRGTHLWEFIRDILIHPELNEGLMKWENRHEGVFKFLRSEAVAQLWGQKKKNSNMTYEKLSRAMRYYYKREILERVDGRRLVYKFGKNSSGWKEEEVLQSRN
# Outline: as §1
# CRX = CRX (Homo sapiens, UniProt O43186 1-299); details: protein: recombinant; tags: N-terminal GST; dsDNA, one strand shown
# CRX, sequence (O43186 whole entry): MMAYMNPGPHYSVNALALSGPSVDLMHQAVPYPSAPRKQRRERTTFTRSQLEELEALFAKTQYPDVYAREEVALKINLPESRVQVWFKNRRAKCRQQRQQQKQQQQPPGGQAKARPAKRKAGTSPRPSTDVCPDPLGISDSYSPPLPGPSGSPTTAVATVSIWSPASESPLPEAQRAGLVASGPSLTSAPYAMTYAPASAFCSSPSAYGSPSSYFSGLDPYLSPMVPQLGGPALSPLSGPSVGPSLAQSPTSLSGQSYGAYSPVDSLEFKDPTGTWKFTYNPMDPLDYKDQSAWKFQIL
# Outline: as §1
# ETV1 = ETV1 (Homo sapiens, UniProt P50549 1-477); details: protein: recombinant; tags: N-terminal GST; dsDNA, one strand shown
# ETV1, sequence (P50549 whole entry): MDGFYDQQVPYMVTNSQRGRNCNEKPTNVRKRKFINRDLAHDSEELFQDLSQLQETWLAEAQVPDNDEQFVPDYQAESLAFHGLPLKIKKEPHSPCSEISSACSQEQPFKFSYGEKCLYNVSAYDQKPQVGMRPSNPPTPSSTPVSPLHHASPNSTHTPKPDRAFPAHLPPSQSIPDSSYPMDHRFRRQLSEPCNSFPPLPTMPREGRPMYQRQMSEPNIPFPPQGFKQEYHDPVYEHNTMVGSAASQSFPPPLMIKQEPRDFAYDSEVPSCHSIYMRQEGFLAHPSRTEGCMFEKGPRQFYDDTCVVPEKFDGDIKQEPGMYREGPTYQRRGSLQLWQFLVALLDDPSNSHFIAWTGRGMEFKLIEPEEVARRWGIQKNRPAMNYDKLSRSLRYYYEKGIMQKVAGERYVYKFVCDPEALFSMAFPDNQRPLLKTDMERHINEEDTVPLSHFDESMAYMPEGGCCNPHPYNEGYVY
# Outline: as §1
# ERF = target: T6, ERF (Homo sapiens, UniProt P50548 1-548); details: protein: recombinant; tags: N-terminal GST; dsDNA, one strand shown
# T6 sequence: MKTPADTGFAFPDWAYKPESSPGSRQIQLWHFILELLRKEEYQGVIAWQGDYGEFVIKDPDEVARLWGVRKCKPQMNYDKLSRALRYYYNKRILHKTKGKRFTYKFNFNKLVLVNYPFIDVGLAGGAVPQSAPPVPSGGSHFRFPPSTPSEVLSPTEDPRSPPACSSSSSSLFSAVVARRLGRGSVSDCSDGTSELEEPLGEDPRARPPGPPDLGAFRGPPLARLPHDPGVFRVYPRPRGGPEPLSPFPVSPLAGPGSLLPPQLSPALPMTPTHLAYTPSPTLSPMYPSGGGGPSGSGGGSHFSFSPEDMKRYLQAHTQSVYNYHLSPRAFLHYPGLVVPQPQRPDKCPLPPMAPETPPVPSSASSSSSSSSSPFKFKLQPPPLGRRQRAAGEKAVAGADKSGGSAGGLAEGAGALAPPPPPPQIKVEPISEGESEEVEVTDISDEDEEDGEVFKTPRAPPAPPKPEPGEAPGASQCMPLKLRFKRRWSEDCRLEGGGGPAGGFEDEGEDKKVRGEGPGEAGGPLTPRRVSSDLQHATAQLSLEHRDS
# Outline: as §1
# ETV3L = target: T7, ETV3L (Homo sapiens, UniProt Q6ZN32 1-361); details: protein: recombinant; tags: N-terminal GST; dsDNA, one strand shown
# T7 sequence: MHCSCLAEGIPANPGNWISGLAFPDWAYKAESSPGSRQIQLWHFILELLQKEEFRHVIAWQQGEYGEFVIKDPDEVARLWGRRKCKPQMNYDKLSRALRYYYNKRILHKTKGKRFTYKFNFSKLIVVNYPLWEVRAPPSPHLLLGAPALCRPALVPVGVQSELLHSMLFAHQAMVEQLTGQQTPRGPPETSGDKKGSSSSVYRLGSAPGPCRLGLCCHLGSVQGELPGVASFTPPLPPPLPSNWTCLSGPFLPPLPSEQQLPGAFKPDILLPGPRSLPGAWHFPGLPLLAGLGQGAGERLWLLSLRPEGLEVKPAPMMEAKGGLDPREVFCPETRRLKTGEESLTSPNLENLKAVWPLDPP
# Outline: as §1
# ETS2 = target: T8, ETS2 (Homo sapiens, UniProt P15036 1-469); details: protein: recombinant; tags: N-terminal GST; dsDNA, one strand shown
# T8 sequence: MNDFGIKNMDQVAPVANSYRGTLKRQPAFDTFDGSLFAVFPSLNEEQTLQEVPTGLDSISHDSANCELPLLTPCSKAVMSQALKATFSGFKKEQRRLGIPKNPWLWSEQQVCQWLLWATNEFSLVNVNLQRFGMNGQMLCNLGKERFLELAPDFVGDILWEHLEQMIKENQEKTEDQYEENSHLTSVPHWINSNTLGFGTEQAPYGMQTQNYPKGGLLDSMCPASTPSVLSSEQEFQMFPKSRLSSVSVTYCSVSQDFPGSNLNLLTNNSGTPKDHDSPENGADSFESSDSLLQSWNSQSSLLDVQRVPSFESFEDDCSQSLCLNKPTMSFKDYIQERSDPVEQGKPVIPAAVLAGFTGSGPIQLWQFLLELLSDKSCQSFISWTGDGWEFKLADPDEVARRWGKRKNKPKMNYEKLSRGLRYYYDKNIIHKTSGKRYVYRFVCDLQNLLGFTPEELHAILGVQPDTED
# Outline: as §1
# SPDEF = target: T9, SPDEF (Homo sapiens, UniProt O95238 1-335); details: protein: recombinant; tags: N-terminal GST; dsDNA, one strand shown
# T9 sequence: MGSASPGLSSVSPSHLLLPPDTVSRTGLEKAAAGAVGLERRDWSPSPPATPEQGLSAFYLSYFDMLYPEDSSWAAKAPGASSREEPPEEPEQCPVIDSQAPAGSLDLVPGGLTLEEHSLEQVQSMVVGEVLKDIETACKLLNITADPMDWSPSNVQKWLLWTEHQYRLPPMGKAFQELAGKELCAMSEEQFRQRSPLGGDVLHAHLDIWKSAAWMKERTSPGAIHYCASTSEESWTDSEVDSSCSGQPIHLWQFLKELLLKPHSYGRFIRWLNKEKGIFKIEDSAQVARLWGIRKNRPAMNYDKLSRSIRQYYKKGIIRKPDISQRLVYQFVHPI
# Outline: as §1
# ETV7 = target: T10, ETV7 (Homo sapiens, UniProt Q9Y603 1-341); details: protein: recombinant; tags: N-terminal GST; dsDNA, one strand shown
# T10 sequence: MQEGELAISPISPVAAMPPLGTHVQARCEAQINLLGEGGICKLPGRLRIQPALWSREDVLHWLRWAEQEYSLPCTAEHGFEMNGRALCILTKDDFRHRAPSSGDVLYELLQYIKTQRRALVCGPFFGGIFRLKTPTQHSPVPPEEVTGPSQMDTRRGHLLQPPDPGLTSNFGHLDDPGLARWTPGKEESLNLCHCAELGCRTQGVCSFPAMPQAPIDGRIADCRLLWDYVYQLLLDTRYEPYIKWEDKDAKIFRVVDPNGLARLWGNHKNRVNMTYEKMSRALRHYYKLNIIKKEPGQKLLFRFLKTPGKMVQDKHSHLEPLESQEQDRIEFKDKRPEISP
# Outline: as §1
# ELF5 = target: T11, ELF5 (Homo sapiens, UniProt Q9UKW6-2 1-255); details: protein: recombinant; tags: N-terminal GST; dsDNA, one strand shown
# T11 sequence: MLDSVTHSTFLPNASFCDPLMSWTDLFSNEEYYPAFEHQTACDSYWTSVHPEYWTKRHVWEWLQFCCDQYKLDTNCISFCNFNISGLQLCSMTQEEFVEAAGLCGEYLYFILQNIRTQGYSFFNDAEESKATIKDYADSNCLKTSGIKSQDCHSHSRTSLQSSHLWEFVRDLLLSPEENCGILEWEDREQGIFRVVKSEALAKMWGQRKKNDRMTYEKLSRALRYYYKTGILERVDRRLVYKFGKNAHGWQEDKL
# Outline: as §1
# ETV3 = target: T12, ETV3 (Homo sapiens, UniProt P41162-2 1-143); details: protein: recombinant; tags: N-terminal GST; dsDNA, one strand shown
# T12 sequence: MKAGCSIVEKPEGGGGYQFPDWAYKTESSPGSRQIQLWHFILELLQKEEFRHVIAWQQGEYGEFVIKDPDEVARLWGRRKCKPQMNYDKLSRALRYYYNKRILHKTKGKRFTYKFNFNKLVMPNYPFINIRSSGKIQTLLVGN
# Outline: as §1
# ETV6 = ETV6 (Homo sapiens, UniProt P41212 1-452); details: protein: recombinant; tags: N-terminal GST; dsDNA, one strand shown
# ETV6, sequence (P41212 whole entry): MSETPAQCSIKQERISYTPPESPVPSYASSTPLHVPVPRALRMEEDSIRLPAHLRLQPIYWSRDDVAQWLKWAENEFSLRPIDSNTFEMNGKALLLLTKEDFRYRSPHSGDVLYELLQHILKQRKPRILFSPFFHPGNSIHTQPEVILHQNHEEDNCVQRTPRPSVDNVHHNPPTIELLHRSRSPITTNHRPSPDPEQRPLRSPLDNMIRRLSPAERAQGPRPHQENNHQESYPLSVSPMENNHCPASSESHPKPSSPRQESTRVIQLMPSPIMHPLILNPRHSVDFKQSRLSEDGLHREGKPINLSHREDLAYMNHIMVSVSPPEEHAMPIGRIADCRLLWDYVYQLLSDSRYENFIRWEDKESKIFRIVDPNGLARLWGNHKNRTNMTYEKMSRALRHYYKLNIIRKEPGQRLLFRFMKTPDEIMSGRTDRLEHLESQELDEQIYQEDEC
# Outline: as §1
sequence,measurement,setting,value
TAAAGT,binding signal,FEV,"1.1 fold enrichment (6-mer frequency, TF over GST control)"
same,binding signal,ETV5,"1.13 fold enrichment (6-mer frequency, TF over GST control)"
same,binding signal,HSF1,"1.37 fold enrichment (6-mer frequency, TF over GST control)"
same,binding signal,SPIC,"1.13 fold enrichment (6-mer frequency, TF over GST control)"
same,binding signal,ELF4,"1.13 fold enrichment (6-mer frequency, TF over GST control)"
same,binding signal,ELK4,"1.27 fold enrichment (6-mer frequency, TF over GST control)"
same,binding signal,ETV2,"1.11 fold enrichment (6-mer frequency, TF over GST control)"
same,binding signal,ELF3,"1.13 fold enrichment (6-mer frequency, TF over GST control)"
same,binding signal,CRX,"1.75 fold enrichment (6-mer frequency, TF over GST control)"
same,binding signal,ETV1,"1.21 fold enrichment (6-mer frequency, TF over GST control)"
same,binding signal,ERF,"1.09 fold enrichment (6-mer frequency, TF over GST control)"
same,binding signal,ETV3L,"1.29 fold enrichment (6-mer frequency, TF over GST control)"
same,binding signal,ETS2,"1.22 fold enrichment (6-mer frequency, TF over GST control)"
same,binding signal,SPDEF,"1.15 fold enrichment (6-mer frequency, TF over GST control)"
same,binding signal,ETV7,"1.25 fold enrichment (6-mer frequency, TF over GST control)"
same,binding signal,ELF5,"1.17 fold enrichment (6-mer frequency, TF over GST control)"
same,binding signal,ETV3,"1.18 fold enrichment (6-mer frequency, TF over GST control)"
same,binding signal,ETV6,"1.09 fold enrichment (6-mer frequency, TF over GST control)"
